Source: PubChem BioAssay AID624094 (National Center for Advancing Translational Sciences (NCATS), 2012)
Results filed as inconclusive are left out. Activity calls are given as the source filed them. The call rests on the fitted dose curve; in most records, active means well fitted inhibition curve with a large enough effect; inconclusive means small, poorly fitted or top-dose-only effect; inactive means flat fitted curve, though single readings scatter.

Target: Dual specificity protein kinase CLK4 (Homo sapiens) (UniProt Q9HAZ1)
Sequence (Q9HAZ1 whole entry, looked up): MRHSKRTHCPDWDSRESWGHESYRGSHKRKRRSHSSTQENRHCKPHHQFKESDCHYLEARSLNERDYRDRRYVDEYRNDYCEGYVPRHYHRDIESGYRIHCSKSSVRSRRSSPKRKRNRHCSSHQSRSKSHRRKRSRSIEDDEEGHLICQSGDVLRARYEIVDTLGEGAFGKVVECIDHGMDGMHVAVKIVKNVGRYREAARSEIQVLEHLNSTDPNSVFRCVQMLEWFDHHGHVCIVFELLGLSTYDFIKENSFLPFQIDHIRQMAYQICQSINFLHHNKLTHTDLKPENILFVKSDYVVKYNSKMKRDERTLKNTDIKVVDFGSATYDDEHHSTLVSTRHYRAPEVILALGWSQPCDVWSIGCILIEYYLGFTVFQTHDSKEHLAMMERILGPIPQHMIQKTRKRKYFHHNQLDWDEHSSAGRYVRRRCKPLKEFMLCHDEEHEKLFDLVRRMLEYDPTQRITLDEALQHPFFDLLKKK
Assay: Confirmation Assay for Inhibitors of Clk4 (Kinase-Glo Assay): KU probe
Conditions: recombinant Clk4, Kinase-Glo ATP luminescence; series mostly up to 76.9 µM
Procedure, shortened: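 Read-out was Kinase-Glo luciferase luminescence of ATP left after 4.5 h room-temperature reaction. Final conditions: Clk4 25 nM, ATP 1 uM, RS peptide 100 uM, 25 mM Tris pH 7.5, 10 mM MgCl2, 0.5 mM EGTA, 2.5 mM DTT, 0.01% Triton X-100.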

| SMILES | Potency |
| --- | --- |
| COc1ccc(-c2ccnc(NCc3ccc(Cl)cc3)n2)cc1 | 0.184 µM (active) |
| CN(C)c1ccc(-c2nccc(NCc3ccc(Cl)cc3)n2)cc1 | inactive |
| Fc1ccc(CNc2ccnc(-c3ccc4c(c3)OCO4)n2)cc1F | 18.4 µM (active) |
| Clc1ccc(CNc2nccc(-c3ccc4[nH]ncc4c3)n2)cc1Cl | 0.026 µM (active) |
| COc1cccc(-c2ccnc(NCc3ccc(Cl)c(Cl)c3)n2)c1 | 3.68 µM (active) |
| c1cncc(CNc2ccnc(-c3ccc4cn[nH]c4c3)n2)c1 | 0.292 µM (active) |
| Cc1noc(C)c1-c1nccc(NCc2ccc(Cl)cc2)n1 | inactive |
| c1ccc(CNc2ccnc(-c3ccc4c(c3)OCO4)n2)cc1 | 23.2 µM (active) |
| c1nc(NCC2CCCOC2)c2cc(-c3ccc4c(c3)OCO4)ccc2n1 (centres undefined) | 0.0654 µM (active) |
| Cc1noc(C)c1-c1nccc(NCc2ccc(Cl)c(Cl)c2)n1 | inactive |
| Fc1ccc(CNc2ccnc(-c3ccc4c(c3)OCO4)n2)cc1Br | 13 µM (active) |
| CN(C)c1ccc(-c2nccc(NCc3ccccc3)n2)cc1 | inactive |
| c1cncc(CNc2cc(-c3ccc4c(c3)OCO4)ncn2)c1 | 6.54 µM (active) |
| Clc1ccc(CNc2ncncc2-c2ccc3c(c2)OCO3)cc1 | 5.82 µM (active) |
| Clc1ccc(CNc2nccc(-c3ccc4c(c3)OCO4)n2)cc1 | 0.0519 µM (active) |
| Fc1ccc(CNc2ccnc(-c3ccc4c(c3)OCO4)n2)cc1Cl | 5.19 µM (active) |
| c1cncc(CNc2ccnc(-c3ccc4[nH]ncc4c3)n2)c1 | 0.146 µM (active) |
| Fc1cc(CNc2ccnc(-c3ccc4c(c3)OCO4)n2)cc(F)c1F | 23.2 µM (active) |
| Clc1ccc(CNc2ncncc2-c2ccc3c(c2)OCO3)cc1Cl | 0.582 µM (active) |
| c1cncc(CNc2nccc(-c3ccc4[nH]ncc4c3)n2)c1 | 0.026 µM (active) |
| Cc1ccc(CNc2ccnc(-c3ccc(N(C)C)cc3)n2)cc1 | inactive |
| Brc1cncc(CNc2ccnc(-c3ccc4c(c3)OCO4)n2)c1 | 8.23 µM (active) |
| COc1cccc(Nc2ncc3ncc(=O)n(CCc4ccccc4)c3n2)c1 | 0.0923 µM (active) |
| COc1ccc(-c2ccnc(NCc3ccc(Cl)c(Cl)c3)n2)cc1OC | 26 µM (active) |
| c1cncc(CNc2nccc(-c3ccc4c(c3)OCO4)n2)c1 | 0.0232 µM (active) |
| CC(C)(C)CNc1ncnc2ccc(-c3ccc4c(c3)OCO4)cc12 | 0.0654 µM (active) |
| Clc1cc(Cl)cc(CNc2ncncc2-c2ccc3c(c2)OCO3)c1 | 0.13 µM (active) |
| c1cc(CNc2ccnc(-c3ccc4c(c3)OCO4)n2)ccn1 | 16.4 µM (active) |
| Clc1cc(Cl)cc(CNc2cc(-c3ccc4c(c3)OCO4)ncn2)c1 | 1.64 µM (active) |
